Assay results from the supplement of paper PMC10077471.
Whole data set: some 1,900 compounds, median “excess over highest single agent (ExcessHSA) synergy score, 6x6 matrix” near -83, cut for the lowest 2% near -370. Many of the other results were omitted from the sample, so the lowest values are more common in it than they were.

system: NCI-H446; experiment: excess over highest single agent (ExcessHSA) synergy score, 6x6 matrix; higher = less synergy (more negative = stronger synergy); details: 72 h; CellTiter-Glo viability

Point of comparison: `COc1cc(Oc2ccnc3cc(OC)c(OC)cc23)ccc1NC(=O)NC(C)c1nccs1` (configuration not stated) + Cc1sc2c(c1C)C(c1ccc(Cl)cc1)=N[C@@H](CC(=O)OC(C)(C)C)c1nnc(C)n1-2 [NCGC00250412-19], “excess over highest single agent” value -83.5. Against it:
- Cc1ccccc1C(C(=O)NC1CCCCC1)N(C(=O)CNc1ccc(C#N)cc1)c1cccc(F)c1 (configuration not stated) + Cc1sc2c(c1C)C(c1ccc(Cl)cc1)=N[C@@H](CC(=O)OC(C)(C)C)c1nnc(C)n1-2 [NCGC00250412-19] — lower, -209
- O=C(O)C(=O)O.[NH-]C1CCCCC1[NH-].[Pt+2] (configuration not stated) + Cc1sc2c(c1C)C(c1ccc(Cl)cc1)=N[C@@H](CC(=O)OC(C)(C)C)c1nnc(C)n1-2 [NCGC00250412-19] — lower, -135
- CC(C)(N)C(=O)N[C@H](COCc1ccccc1)C(=O)N1CCC2(CC1)CN(S(C)(=O)=O)c1ccccc12 + Cc1sc2c(c1C)C(c1ccc(Cl)cc1)=N[C@@H](CC(=O)OC(C)(C)C)c1nnc(C)n1-2 [NCGC00250412-19] — higher, -36
- CC(C)CC(=O)Nc1n[nH]c2c1CN(C(=O)C1CCN(C)CC1)C2(C)C + Cc1sc2c(c1C)C(c1ccc(Cl)cc1)=N[C@@H](CC(=O)OC(C)(C)C)c1nnc(C)n1-2 [NCGC00250412-19] — lower, -619
- COc1c(C)cnc(Cn2cnc3c(Cl)nc(N)nc32)c1C + Cc1sc2c(c1C)C(c1ccc(Cl)cc1)=N[C@@H](CC(=O)OC(C)(C)C)c1nnc(C)n1-2 [NCGC00250412-19] — lower, -371
- COc1ccc2[nH]c([S+]([O-])Cc3ncc(C)c(OC)c3C)nc2c1 (configuration not stated) + Cc1sc2c(c1C)C(c1ccc(Cl)cc1)=N[C@@H](CC(=O)OC(C)(C)C)c1nnc(C)n1-2 [NCGC00250412-19] — higher, 45.9
- COc1ccc2cc(-c3nc(-c4ccc([S+](C)[O-])cc4)[nH]c3-c3ccncc3)ccc2c1 (configuration not stated) + Cc1sc2c(c1C)C(c1ccc(Cl)cc1)=N[C@@H](CC(=O)OC(C)(C)C)c1nnc(C)n1-2 [NCGC00250412-19] — lower, -100
- CCN(CC)CCOc1ccc(Nc2ncc3cc(-c4c(Cl)cccc4Cl)c(=O)n(C)c3n2)cc1 + Cc1sc2c(c1C)C(c1ccc(Cl)cc1)=N[C@@H](CC(=O)OC(C)(C)C)c1nnc(C)n1-2 [NCGC00250412-19] — lower, -126
- CC(C)(O)CCc1ccc(OCc2cc(-c3cccc(OC(F)F)c3)c3ncccc3c2)cc1 + Cc1sc2c(c1C)C(c1ccc(Cl)cc1)=N[C@@H](CC(=O)OC(C)(C)C)c1nnc(C)n1-2 [NCGC00250412-19] — higher, 48.5
- COc1nccc(-c2c(-c3ccc(F)cc3)ncn2C2CCNCC2)n1 + Cc1sc2c(c1C)C(c1ccc(Cl)cc1)=N[C@@H](CC(=O)OC(C)(C)C)c1nnc(C)n1-2 [NCGC00250412-19] — higher, -55.9
- COc1cccc2c1[C@]13CCN(CC4CC4)[C@H](C2)[C@]1(OC)CCC(=O)C3 + Cc1sc2c(c1C)C(c1ccc(Cl)cc1)=N[C@@H](CC(=O)OC(C)(C)C)c1nnc(C)n1-2 [NCGC00250412-19] — higher, -55
- CN[C@@H]1C[C@H]2O[C@@](C)([C@@H]1OC)n1c3ccccc3c3c4c(c5c6ccccc6n2c5c31)C(=O)N[C@H]4O + Cc1sc2c(c1C)C(c1ccc(Cl)cc1)=N[C@@H](CC(=O)OC(C)(C)C)c1nnc(C)n1-2 [NCGC00250412-19] — lower, -378
- CO[C@@H]1[C@H](N(C)C(=O)c2ccccc2)C[C@H]2O[C@]1(C)n1c3ccccc3c3c4c(c5c6ccccc6n2c5c31)C(=O)NC4 + Cc1sc2c(c1C)C(c1ccc(Cl)cc1)=N[C@@H](CC(=O)OC(C)(C)C)c1nnc(C)n1-2 [NCGC00250412-19] — lower, -207
- CO[C@@H]1[C@H](N(C)C(=O)c2ccccc2)C[C@H]2O[C@]1(C)n1c3ccccc3c3c4c(c5c6ccccc6n2c5c31)C(=O)NC4=O + Cc1sc2c(c1C)C(c1ccc(Cl)cc1)=N[C@@H](CC(=O)OC(C)(C)C)c1nnc(C)n1-2 [NCGC00250412-19] — lower, -113
- CCn1c(C(=O)N(C2CC2)C2CC2)cc2c3c(ncn3C)c(Nc3cc(C)n(C)n3)nc21 + Cc1sc2c(c1C)C(c1ccc(Cl)cc1)=N[C@@H](CC(=O)OC(C)(C)C)c1nnc(C)n1-2 [NCGC00250412-19] — higher, 76.1
- N#C/C(=C(/N)Sc1ccc(N)cc1)c1ccccc1C(F)(F)F + Cc1sc2c(c1C)C(c1ccc(Cl)cc1)=N[C@@H](CC(=O)OC(C)(C)C)c1nnc(C)n1-2 [NCGC00250412-19] — lower, -146
- CCc1ccc(C(=O)Nc2cc(CN3CCN(C)CC3)cc(C(F)(F)F)c2)cc1C#Cc1cnc2ccnn2c1 + Cc1sc2c(c1C)C(c1ccc(Cl)cc1)=N[C@@H](CC(=O)OC(C)(C)C)c1nnc(C)n1-2 [NCGC00250412-19] — higher, -7.02
- O=C(NCc1ccccc1)[C@H](Cc1ccccc1)NC(=O)[C@H]1O[C@@H]1C(=O)NCCc1ccc(O)cc1 + Cc1sc2c(c1C)C(c1ccc(Cl)cc1)=N[C@@H](CC(=O)OC(C)(C)C)c1nnc(C)n1-2 [NCGC00250412-19] — higher, -10.6
- Cc1ccc(NC(=O)c2ccc(CN3CCN(C)CC3)cc2)cc1Nc1nccc(-c2cccnc2)n1 + Cc1sc2c(c1C)C(c1ccc(Cl)cc1)=N[C@@H](CC(=O)OC(C)(C)C)c1nnc(C)n1-2 [NCGC00250412-19] — lower, -176
- CCN1CCN(C(=O)Cc2ccc(Nc3ncc(F)c(Nc4ccc(C(=O)Nc5ccccc5Cl)cc4)n3)cc2)CC1 + Cc1sc2c(c1C)C(c1ccc(Cl)cc1)=N[C@@H](CC(=O)OC(C)(C)C)c1nnc(C)n1-2 [NCGC00250412-19] — lower, -388
- O=C(O)c1ccc(Nc2ncc3c(n2)-c2ccc(Cl)cc2C(c2c(F)cccc2F)=NC3)cc1 + Cc1sc2c(c1C)C(c1ccc(Cl)cc1)=N[C@@H](CC(=O)OC(C)(C)C)c1nnc(C)n1-2 [NCGC00250412-19] — lower, -157
- OC[C@@H](O)[C@@H](O)[C@@H](O)CO + Cc1sc2c(c1C)C(c1ccc(Cl)cc1)=N[C@@H](CC(=O)OC(C)(C)C)c1nnc(C)n1-2 [NCGC00250412-19] — lower, -189
- Cc1cc(Nc2nc(N[C@@H](C)c3ccc(F)cc3)c(C#N)cc2F)n[nH]1 + Cc1sc2c(c1C)C(c1ccc(Cl)cc1)=N[C@@H](CC(=O)OC(C)(C)C)c1nnc(C)n1-2 [NCGC00250412-19] — lower, -209
- CC(C)Oc1cc(Nc2nc(N[C@@H](C)c3ccc(F)cn3)ncc2Cl)n[nH]1 + Cc1sc2c(c1C)C(c1ccc(Cl)cc1)=N[C@@H](CC(=O)OC(C)(C)C)c1nnc(C)n1-2 [NCGC00250412-19] — lower, -396
- Cc1cc(Nc2nc(N[C@@H](C)c3ncc(F)cn3)ncc2Cl)[nH]n1 + Cc1sc2c(c1C)C(c1ccc(Cl)cc1)=N[C@@H](CC(=O)OC(C)(C)C)c1nnc(C)n1-2 [NCGC00250412-19] — higher, -46
- CCOC(=O)C1=C(O)C(=O)N(Cc2ccccc2)C1 + Cc1sc2c(c1C)C(c1ccc(Cl)cc1)=N[C@@H](CC(=O)OC(C)(C)C)c1nnc(C)n1-2 [NCGC00250412-19] — lower, -90.7
- Cc1ccccn1.N.[Cl-].[Cl-].[Pt+2] + Cc1sc2c(c1C)C(c1ccc(Cl)cc1)=N[C@@H](CC(=O)OC(C)(C)C)c1nnc(C)n1-2 [NCGC00250412-19] — higher, 123
- CNC(=O)c1ccc(-c2cnc3ncc(Cc4ccc5ncccc5c4)n3n2)cc1F + Cc1sc2c(c1C)C(c1ccc(Cl)cc1)=N[C@@H](CC(=O)OC(C)(C)C)c1nnc(C)n1-2 [NCGC00250412-19] — higher, 48.7
- OC[C@H]1OC(O)C[C@@H](O)[C@@H]1O (some centres not stated) + Cc1sc2c(c1C)C(c1ccc(Cl)cc1)=N[C@@H](CC(=O)OC(C)(C)C)c1nnc(C)n1-2 [NCGC00250412-19] — lower, -201
- N#Cc1c(N(CC(=O)O)CC(=O)O)sc(C(=O)O)c1CC(=O)O + Cc1sc2c(c1C)C(c1ccc(Cl)cc1)=N[C@@H](CC(=O)OC(C)(C)C)c1nnc(C)n1-2 [NCGC00250412-19] — higher, -47.5
- C[C@@H]1[C@@H](C(=O)C[C@H]2O[C@@H]3O[C@]4(C)CC[C@@H]5[C@H](C)CC[C@@H]([C@H]2C)[C@@]35OO4)O[C@@H]2O[C@]3(C)CC[C@H]4[C@H](C)CC[C@@H]1[C@@]24OO3 + Cc1sc2c(c1C)C(c1ccc(Cl)cc1)=N[C@@H](CC(=O)OC(C)(C)C)c1nnc(C)n1-2 [NCGC00250412-19] — lower, -355
- C=CCON=C(C[C@H]1O[C@@H]2O[C@]3(C)CC[C@@H]4[C@H](C)CC[C@@H]([C@H]1C)[C@@]24OO3)[C@H]1O[C@@H]2O[C@]3(C)CC[C@H]4[C@H](C)CC[C@@H]([C@@H]1C)[C@@]24OO3 + Cc1sc2c(c1C)C(c1ccc(Cl)cc1)=N[C@@H](CC(=O)OC(C)(C)C)c1nnc(C)n1-2 [NCGC00250412-19] — lower, -427
- C[C@H]1[C@@H](O)O[C@@H]2O[C@@]3(C)CC[C@H]4[C@H](C)CC[C@@H]1[C@@]24OO3 + Cc1sc2c(c1C)C(c1ccc(Cl)cc1)=N[C@@H](CC(=O)OC(C)(C)C)c1nnc(C)n1-2 [NCGC00250412-19] — lower, -199
- Cn1cnc(=N)c2[nH]cnc21 + Cc1sc2c(c1C)C(c1ccc(Cl)cc1)=N[C@@H](CC(=O)OC(C)(C)C)c1nnc(C)n1-2 [NCGC00250412-19] — lower, -164
- CN1c2cc(O)c(N=NC(N)=O)cc2CC1S(=O)(=O)O (configuration not stated) + Cc1sc2c(c1C)C(c1ccc(Cl)cc1)=N[C@@H](CC(=O)OC(C)(C)C)c1nnc(C)n1-2 [NCGC00250412-19] — lower, -280
- O=C(O)C(=O)Nc1cccc(-c2nnn[nH]2)c1 + Cc1sc2c(c1C)C(c1ccc(Cl)cc1)=N[C@@H](CC(=O)OC(C)(C)C)c1nnc(C)n1-2 [NCGC00250412-19] — higher, 42.8
